From ChEMBL document CHEMBL3988442, “University of Dundee, Small-Polar-MMV Screening Library” (2021)
About 13,000 (27%) of roughly 48,000 compounds showed an effect of 50% or more. The list shows a part of the results.

System: Wolbachia pipientis
Assay: Anti-Wolbachia Cell-Based Screen
Assay type: functional
Design: scale not given: in the data most compounds retested in dose-response had high values
Conditions: 5 µM

| SMILES | Percent Effect [%] |
| --- | --- |
| Cn1nnc2c1CCN(C(=O)C1CCC1)C2COCCN1CCCC1.O=C(O)C(F)(F)F (stereo unspecified) | -13.51 |
| Cc1ccc(S(=O)(=O)NC2CNC(=O)C2)cc1C (stereo unspecified) | -5.685 |
| CC(C)(C)C(=O)NCCc1ccn(-c2ccccc2)n1 | 8.286 |
| CC(c1cc(F)ccc1F)N1CCN(C(=O)c2ccc(=O)[nH]c2)CC1 (stereo unspecified) | -31.75 |
| CCc1nc(C)sc1CN1CC[C@@](O)(CCOC)[C@H](C)C1 | 97.23 |
| Cc1cccc(C)c1Oc1ncccc1CNC(=O)C1COC(=O)N1 (stereo unspecified) | 89.56 |
| O=C(CN1CCCC1CC(=O)c1ccccc1)NCc1ccccn1 (stereo unspecified) | 107.5 |
| CCn1ccnc1CNc1nccc(-c2c(C)nn(C)c2C)n1 | -9.163 |
| Cc1cc(-c2cc(F)ccc2C(=O)O)nc(C2CCCN(C)C2)n1 (stereo unspecified) | 126.1 |
| Cn1ncnc1NCc1ccc(Cl)cc1 | 106 |
| CN(C)c1cc(CNC(=O)Nc2ccc(S(C)(=O)=O)nc2)ccn1 | -6.104 |
| CC1CN(C)c2ccccc2CN1C(=O)c1cc[nH]c(=O)c1 (stereo unspecified) | -17.5 |
| Cc1ccc(C(=O)O)cc1NC(=O)C1CC=CC1 | -2.837 |
| Cc1ccc(N2CC3(CCN(c4nccs4)C3)C2)nn1 | -7.178 |
| CN(Cc1ccco1)Cc1ccccc1CNC(=O)c1c[nH]nn1 | 2.895 |
| NCC(=O)N1CCC(c2cncc(Oc3cccnc3)n2)CC1 | 115.4 |
| CCc1nnc(CN2CCCC(c3cc(C(F)(F)F)[nH]n3)C2)o1 (stereo unspecified) | -1.93 |
| O=S(=O)(CCCS(=O)(=O)c1ccc2c(c1)OCCCO2)c1ccccc1 | -9.516 |
| CC1(C)CC1(C(=O)N1CC(c2cccnc2)C1)c1ccccc1F (stereo unspecified) | -22.23 |
| O=C(C1=CCCC1)N1C[C@@H]2COC[C@]2(COc2ncccc2F)C1.O=C(O)C(F)(F)F | 91.91 |
| CCN(Cc1ccco1)C(=O)Nc1cc(C(F)(F)F)c[nH]c1=O | 8.276 |
| CCN(C)c1ncnc2c1CCN(C(=O)COC)CC2.O=C(O)C(F)(F)F | -4.529 |
| CCN(CC)C(=O)Cn1ccc2cc(NC(=O)C3CCCO3)ccc21 (stereo unspecified) | -12.1 |
| NC(=O)CC1CCN(C(=O)NCc2ccc(-c3ccn[nH]3)cc2)CC1 | 131.5 |

| SMILES | Percent Effect [%] |
| --- | --- |
| CN(C)[C@@H]1CN(Cc2ccoc2)C[C@@H]2CCCO[C@@H]21.O=C(O)C(F)(F)F.O=C(O)C(F)(F)F | -4.757 |
| Cc1ccc2c(c1)SCC(=O)N2Cc1noc(C2CC2)n1 | 92.98 |
| CN(c1ncc(S(N)(=O)=O)s1)C1CCc2ccccc2C1 (stereo unspecified) | 1.957 |
| COc1c(C2CCCN2CCOc2ccccc2C#N)c(C)nn1C (stereo unspecified) | -6.58 |
| CN(C)C(=O)c1nc(-c2ccc(S(C)(=O)=O)cc2)c2cnccn12 | 107.6 |
| CCc1nnc2n1CCN(c1nc3ccccc3o1)C2 | -17.82 |
| CC(NC(=O)CN1C=Nc2ccccc2S1(=O)=O)C1CC1 (stereo unspecified) | 22.51 |
| COC1CN(C(=O)COC(C)=O)CCC(=O)N(C)c2ccccc21 (stereo unspecified) | 92.83 |
| CC1CCN(CCNC(=O)c2cncnc2C(C)C)CC1 | -7.999 |
| CC(=O)Nc1ccc(CNC(=O)CNCc2snnc2C)cc1 | -4.998 |
| CC(C)=CCN1CCN(S(=O)(=O)c2cn(C)cn2)[C@H]2CS(=O)(=O)C[C@H]21 | -6.169 |
| COCCC1(CO)CCCN(Cc2ccc(F)c(C)c2)C1 (stereo unspecified) | -0.7036 |
| CCNC(=O)C1CCN(Cc2ccc(C(=O)Nc3nnc(C)s3)cc2)C1 (stereo unspecified) | 100.1 |
| CN1CCN(CCNC(=O)C(OC2CCCC2)c2ccccc2)CC1 (stereo unspecified) | -1.077 |
| COc1ccc(CN2CCC[C@@H]3CN(C(=O)c4ccco4)C[C@@H]32)cc1.O=C(O)C(F)(F)F | 6.144 |
| Cn1cc(CN(Cc2ccccn2)Cc2ccccc2Cl)cn1 | 107.7 |
| CCC(C)NC(=O)N1CCCn2cnc(CO)c2C1 (stereo unspecified) | -12.35 |
| CCOc1ccnc(N2CCCN(c3nc(C4CC4)ns3)CC2)n1 | -0.1352 |
| CC(C)N(C)Cc1noc2c1CN(C(=O)c1cnccn1)CC2 | -8.266 |
| CC(Nc1ccc(CC(=O)N(C)C)cc1)C(=O)N(C)CCC#N (stereo unspecified) | 3.748 |
| CCCN(CC)C(=O)c1ncn2c1CN(C)S(=O)(=O)c1ccccc1-2 | 93.03 |
| Cc1cccnc1CN1CCN(C(=O)c2ccn(C(C)(C)C)c2)CC1 | 140.1 |
| Cc1ccc(-n2ccc3nc(N4CCCC4)ncc3c2=O)cc1C | -4.635 |
| Cc1cc(C)n(CC2CCCN2Cc2cccc(C#N)c2)n1 (stereo unspecified) | -4.614 |

| SMILES | Percent Effect [%] |
| --- | --- |
| Cc1cc(CN2CCc3c(CNc4ncccn4)cncc3C2)oc1C.Cl.Cl | 20.89 |
| O=C(O)C(F)(F)F.O=C1NC2(CCN(C(=O)N3CCOCC3)CC2)CC1c1cccnc1 (stereo unspecified) | 179.1 |
| COc1ccc2c(c1)OCC(CNC(=O)c1ccncc1)C2 (stereo unspecified) | 2.151 |
| O=C(O)C(F)(F)F.c1cnn(Cc2cn3c(n2)CN(Cc2nccs2)CC3)c1 | 25.66 |
| CC(Cn1cccn1)NC(=O)Nc1ccc(N(C)C)nc1 (stereo unspecified) | 1.644 |
| CN(CCc1ccccc1)C(=O)c1cc(CN2CCC(O)CC2)on1 | -17.23 |
| Cc1ccc([C@@H]2CN(S(=O)(=O)Cc3ccccc3)C[C@H]2N(C)C)cc1 | 2.624 |
| Cc1cc(=O)[nH]cc1C(=O)N1Cc2ccccc2N(C)CC1C (stereo unspecified) | 102.2 |
| Cl.Cl.Cl.c1cnc(NCc2cncc3c2CCN(Cc2cccnc2)C3)nc1 | 11.16 |
| Cc1ccc(OCc2cccc(C(=O)N(C)C(C)CC#N)c2)cn1 (stereo unspecified) | -5.236 |
| CC(Cn1ccnc1)NS(=O)(=O)c1ccc(F)c(Cl)c1 (stereo unspecified) | -9.501 |
| CC(C)CS(=O)(=O)Nc1ccc2c(c1)OCC(C)(C)C(=O)N2C | 141.6 |
| Cc1cnccc1NCCn1ccnc1C1CCCCC1 | 3.788 |
| CCN(Cc1nonc1C)C(=O)c1ccc(Br)o1 | 1.066 |
| CCc1cc(CN(C)C(=O)c2nnc(CN(C)C)o2)on1 | -21.92 |
| Cc1ccc(C)c(C(=O)NCC(c2cccn2C)N2CCCCCC2)c1 (stereo unspecified) | 114.5 |
| Cc1ccc(C2CCCN2CC(=O)N(CCC#N)c2ccccc2)cc1 (stereo unspecified) | 5.667 |
| COc1ccccc1CN(C)c1nccc(-c2cn(C)nc2C)n1 | -7.113 |
| Cc1nc(C(C)(C)C)sc1C(=O)NCCn1cccn1 | 3.617 |
| O=S(=O)(NCC1(O)CCOc2ccccc21)c1ccc(Cl)s1 (stereo unspecified) | -0.7436 |
| Cc1cc(C)n(-c2cncc(N3CCN(C(=O)C(C)(C)C)CC3)n2)n1 | 6.121 |
| CN(CCOc1cccc(S(C)(=O)=O)c1)c1ccccc1 | 88.15 |
| CN1C(=O)[C@H]2CC[C@@H]1CN(C(=O)c1sccc1S(N)(=O)=O)C2 | 0.6963 |
